Assay results as given in PubChem BioAssay AID602350 (Broad Institute, 2012).
Results with a measured potency or affinity are listed apart. Calls of active or inactive are those of the source.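 The calls were made as follows: active = absorbance falls by 30% or more versus neutral controls, with a potency fitted within twice the top valid dose; inconclusive = no clear call, values can overlap the other calls; inactive = change opposite to expected direction, plus the rest.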

Each compound was assayed against Protein disulfide-isomerase (Homo sapiens) (UniProt P07237) (assay: inhibition of PDI-driven insulin aggregation – biochemical, turbidity, absorbance, cherry-picked samples, dose response (AID 602350)). Conditions: recombinant PDI insulin aggregation, absorbance 650 nm, 90 min; series mostly up to 19.5 µM.
Protein disulfide-isomerase (Homo sapiens), sequence (P07237 whole entry, looked up): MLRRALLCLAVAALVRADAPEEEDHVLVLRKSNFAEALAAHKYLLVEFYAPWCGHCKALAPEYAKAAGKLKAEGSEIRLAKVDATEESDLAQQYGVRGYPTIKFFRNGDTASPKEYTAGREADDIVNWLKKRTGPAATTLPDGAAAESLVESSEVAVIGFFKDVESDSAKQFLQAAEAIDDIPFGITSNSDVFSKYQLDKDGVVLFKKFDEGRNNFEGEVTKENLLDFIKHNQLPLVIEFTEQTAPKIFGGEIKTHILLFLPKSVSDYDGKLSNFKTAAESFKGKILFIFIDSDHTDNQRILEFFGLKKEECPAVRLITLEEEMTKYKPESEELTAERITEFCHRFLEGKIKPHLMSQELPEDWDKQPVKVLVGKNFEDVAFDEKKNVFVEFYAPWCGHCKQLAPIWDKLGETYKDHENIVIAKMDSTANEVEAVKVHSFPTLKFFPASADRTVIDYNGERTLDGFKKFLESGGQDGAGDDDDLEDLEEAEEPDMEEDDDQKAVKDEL

outcome, inactive:
O=C(CN1C(=O)NC2(CCCC2)C1=O)Nc1ccc(C(F)(F)F)cc1
CC(OC(=O)c1cccc(S(=O)(=O)N(C)C)c1)C(=O)NCC(=O)Nc1ccc(F)c(F)c1F (configuration not stated)
O=C(CCc1nc(-c2ccccc2F)no1)Nc1ccc(Oc2ccccc2)cc1
O=C(NCCCN1CCOCC1)C(Sc1ccccc1)c1ccccc1 (configuration not stated)
O=C1N[C@@H](Cc2c[nH]c3ccccc23)COC(=O)[C@H](Cc2ccc(F)cc2)C/C=C\C[C@H]1CC(=O)N(CCO)Cc1ccccc1
CN(C)c1ccc(C2(O)C(=O)c3ccccc3C2=O)cc1
O=C(c1ccc(NS(=O)(=O)c2ccccc2)cc1)N1CCOCC1
